# Reference: PubChem BioAssay
# Calls of active or inactive are those of the source.
# Test: HepG2 liver cancer cell viability effects, profiling panel, resazurin fluorescence, 24 h, PK04 Diversity Set (AID 1172); also: test concentration not given here
# Settings: higher = more signal
row,SMILES,z-score
1,COc1ccc([Si](C)(C)[C@H]2[C@H](CC(=O)N3Cc4ccccc4C[C@H]3CO)O[C@@]3(C(=O)N(c4ccccc4)c4ccccc43)[C@@H]2C)cc1,0.635
2,N#Cc1ccc(-c2cccc(=O)o2)cc1,-0.518
3,COCCOC(=O)N1C(=O)[C@@]2(c3ccccc31)[C@H](C(=O)N1CCN(c3ncccn3)CC1)[C@H]1C(=O)O[C@H](c3ccccc3)[C@H](c3ccccc3)N1[C@@H]2c1ccccc1OCCO,-0.482
4,NC(=O)NCC#Cc1ccc2c(c1)[C@]1(C(=O)N2)[C@H](c2ccc(OCCO)cc2)N2[C@H](c3ccccc3)[C@H](c3ccccc3)OC(=O)[C@H]2[C@@H]1C(=O)O,-0.983
5,COC(=O)[C@@]1(Cc2ccc(OC)cc2)[C@H]2c3cc(C(=O)N(C)C)[nH]c3C[C@H]2CN1C(=O)c1ccccc1,-0.576

# Test: basal S. cerevisiae growth modulation, no modifier, primary screen, OD600, strain BY4716, 24 h, basal condition (AID 1173)
# Settings: OD600, 24 h, higher = more signal, called active from +8 up or from −8 down
row,SMILES,z-score
1,COc1cc(OC)c(C(O)C2C=CC3C(=O)N(c4ccccc4)C(=O)C3N2Nc2ccc(C(C)C)cc2)cc1Br (stereo not given),-4.46 (inactive)
2,CC(C)c1nc2cc(Br)ccc2c(=O)o1,1.25 (inactive)
3,CN1C(=O)[C@@H]2[C@@H](CC(COc3ccccc3)=C3[C@@H](CCc4ccccc4)OB(O)C[C@@H]32)C1=O,-1.87 (inactive)
4,O=C(NCCN1CCOCC1)[C@@H]1c2ccccc2C(=O)N(Cc2ccc(OC(F)(F)F)cc2)[C@H]1c1ccc(CO)cc1,-0.559 (inactive)
5,CN(C)c1ccc(C(O)C2C=CC3C(=O)N(Cc4ccccc4)C(=O)C3N2n2cnnc2)cc1 (stereo not given),-0.116 (inactive)
6,CC(C)C(O)C1C=CC2C(=O)NC(=O)C2N1Nc1ccccn1 (stereo not given),0.754 (inactive)
7,COc1ccc([Si](C)(C)[C@@H]2[C@@H](CC(=O)N3Cc4ccccc4C[C@H]3CO)O[C@]3(C(=O)N(Cc4ccc(N5CCOC5=O)cc4)c4ccccc43)[C@H]2C)cc1,-0.678 (inactive)
8,COCCOC(=O)N1C(=O)[C@@]2(c3cc(C#CCC(C(=O)OC)C(=O)OC)ccc31)[C@H](C(=O)Nc1nc3ccccc3s1)[C@H]1C(=O)O[C@H](c3ccccc3)[C@H](c3ccccc3)N1[C@@H]2c1ccc(O)cc1,0.945 (inactive)
9,COc1cc(CO)cc(I)c1O[C@H]1C=C(C(=O)NCCO)C[C@@H](NC2CCCCCC2)[C@@H]1O,-4.02 (inactive)
10,O=C(NC1CC1)[C@@H]1c2ccccc2C(=O)N(Cc2ccc(OC(F)(F)F)cc2)[C@H]1c1ccc(CO)cc1,-0.327 (inactive)
11,CCOC(=O)C1=CC[C@@H](c2ccc(OC)cc2)N(S(=O)(=O)c2ccc(C)cc2)[C@H]1CC,-1.82 (inactive)
12,CC1CC/C=C\[C@H]2OC34C=CCN(C(C)(C)C)C(=O)[C@H]3N(CCCO)C(=O)[C@@H]4C2C(=O)O1 (stereo not given in full),1 (inactive)
13,C=C(C)[C@@H]1CC=C(C(O)C2C=CC3C(=O)N(c4ccccc4)C(=O)C3N2Nc2ccc([N+](=O)[O-])cc2)CC1 (stereo not given in full),0.139 (inactive)
14,C=CCOC(=O)[C@@H]1[C@H]2C(=O)O[C@H](c3ccccc3)[C@H](c3ccccc3)N2[C@H](c2ccc(OCCOC(=O)[C@H]3C[C@H]4C(=O)NCC(=O)N4[C@H]3c3cccc(OCCO)c3)cc2)[C@@]12C(=O)Nc1ccc(I)cc12,1.87 (inactive)
15,COC(=O)[C@H](Cc1ccccc1)N1CC2=CCCC=C[C@@H]2[C@H]1[C@H](O)Cc1ccccc1,-1.7 (inactive)
16,CC(=O)OCC1C2CC[C@H]3C(OCc4ccc(F)cc4C(F)(F)F)OC[C@]4(C)[C@H]3C2=C(CN4C(=O)OC(C)(C)C)[C@H](C)C1COC(C)=O (stereo not given in full),1.69 (inactive)
17,CC(=O)c1ccc(C(O)C2C=CC3C(=O)N(c4ccccc4)C(=O)C3N2Nc2ccc(C(C)C)cc2)cc1 (stereo not given),-0.829 (inactive)
18,CC(C)NC(=O)[C@@]1(C)c2ccccc2C(=O)N(Cc2ccccc2)[C@H]1c1ccc(CO)cc1,-0.177 (inactive)

row,SMILES,z-score
1,CCCCC(O)C1C=CC2C(=O)N(c3ccccc3)C(=O)C2N1Nc1ccc([N+](=O)[O-])cc1 (stereo not given),-0.485 (inactive)
2,Cc1ccc(S[C@]2(C(=O)NC3CC3)CC(=O)N(C(C)C)[C@@H]2c2ccc(CO)cc2I)cc1,-3.47 (inactive)
3,COCCOC(=O)N1C(=O)[C@@]2(c3cc(C#CCC(C(=O)OC)C(=O)OC)ccc31)[C@H](C(=O)Nc1nc3ccccc3s1)[C@H]1C(=O)O[C@H](c3ccccc3)[C@H](c3ccccc3)N1[C@@H]2c1ccc(OCCO)cc1,1.18 (inactive)
4,COC(=O)C1=CC(CCCO)=CC(c2cccs2)N(Cc2cc3c(cc2Br)OCO3)C=C1C(=O)OC (stereo not given),-0.23 (inactive)
5,CN1C(=O)C2C(C1=O)C1C=C(c3ccc(CO)cc3)C2C(C2CC2)N1C (stereo not given),0.385 (inactive)
6,COCCCNC(=O)[C@@H]1c2ccccc2C(=O)N(Cc2ccc(OC(F)(F)F)cc2)[C@H]1c1ccc(CO)cc1,0 (inactive)
7,COCCCNC(=O)[C@@]1(CCC(=O)OC(C)(C)C)COC(c2ccc(OCCCO)cc2)=N1,-0.579 (inactive)
8,O=C(O)[C@H](Cc1ccccc1)n1cc(C2(O)CCCCC2)nn1,-0.415 (inactive)
9,CN(C)CCCC[C@@H]1NC(=O)[C@@H]2C[C@H](C(=O)NCCCCCCNC(=O)CS)[C@H](c3ccc(O)cc3)N2C1=O,-0.17 (inactive)
10,COC(=O)[C@@]1(Cc2ccc(OC)cc2)[C@H]2c3cc(C(=O)N4CCCC4)n(CCn4cc([N+](=O)[O-])nc4C)c3C[C@H]2CN1C(=O)c1ccccc1,0.477 (inactive)
11,[N-]=[N+]=NCc1ccccc1[C@@H]1OC(c2ccc(OCCCO)cc2)=N[C@]1(Cc1ccccc1N=[N+]=[N-])C(=O)O,-3.6 (inactive)
12,C=CCOC(=O)[C@H]1[C@@H]2C(=O)O[C@@H](c3ccccc3)[C@@H](c3ccccc3)N2[C@@H](c2ccc(OCCOC(=O)[C@H]3C[C@H]4C(=O)N[C@@H](CC(C)C)C(=O)N4[C@H]3c3ccc(O)cc3)cc2)[C@]12C(=O)Nc1ccccc12,1.1 (inactive)
13,COc1ccc([Si](C)(C)[C@H]2[C@H](CC(=O)N3Cc4ccccc4C[C@H]3CO)O[C@@]3(C(=O)N(c4ccccc4)c4ccccc43)[C@@H]2C)cc1,-1.89 (inactive)
14,N#Cc1ccc(-c2cccc(=O)o2)cc1,-0.923 (inactive)
15,COCCOC(=O)N1C(=O)[C@@]2(c3ccccc31)[C@H](C(=O)N1CCN(c3ncccn3)CC1)[C@H]1C(=O)O[C@H](c3ccccc3)[C@H](c3ccccc3)N1[C@@H]2c1ccccc1OCCO,1.76 (inactive)
16,NC(=O)NCC#Cc1ccc2c(c1)[C@]1(C(=O)N2)[C@H](c2ccc(OCCO)cc2)N2[C@H](c3ccccc3)[C@H](c3ccccc3)OC(=O)[C@H]2[C@@H]1C(=O)O,-0.434 (inactive)
17,COC(=O)[C@@]1(Cc2ccc(OC)cc2)[C@H]2c3cc(C(=O)N(C)C)[nH]c3C[C@H]2CN1C(=O)c1ccccc1,0.304 (inactive)
